Columns and labels:
[1] = target: T1, Tyrosine-protein kinase receptor TYRO3 (Homo sapiens) (UniProt Q06418); conditions: at 1 µM
T1 sequence (whole entry): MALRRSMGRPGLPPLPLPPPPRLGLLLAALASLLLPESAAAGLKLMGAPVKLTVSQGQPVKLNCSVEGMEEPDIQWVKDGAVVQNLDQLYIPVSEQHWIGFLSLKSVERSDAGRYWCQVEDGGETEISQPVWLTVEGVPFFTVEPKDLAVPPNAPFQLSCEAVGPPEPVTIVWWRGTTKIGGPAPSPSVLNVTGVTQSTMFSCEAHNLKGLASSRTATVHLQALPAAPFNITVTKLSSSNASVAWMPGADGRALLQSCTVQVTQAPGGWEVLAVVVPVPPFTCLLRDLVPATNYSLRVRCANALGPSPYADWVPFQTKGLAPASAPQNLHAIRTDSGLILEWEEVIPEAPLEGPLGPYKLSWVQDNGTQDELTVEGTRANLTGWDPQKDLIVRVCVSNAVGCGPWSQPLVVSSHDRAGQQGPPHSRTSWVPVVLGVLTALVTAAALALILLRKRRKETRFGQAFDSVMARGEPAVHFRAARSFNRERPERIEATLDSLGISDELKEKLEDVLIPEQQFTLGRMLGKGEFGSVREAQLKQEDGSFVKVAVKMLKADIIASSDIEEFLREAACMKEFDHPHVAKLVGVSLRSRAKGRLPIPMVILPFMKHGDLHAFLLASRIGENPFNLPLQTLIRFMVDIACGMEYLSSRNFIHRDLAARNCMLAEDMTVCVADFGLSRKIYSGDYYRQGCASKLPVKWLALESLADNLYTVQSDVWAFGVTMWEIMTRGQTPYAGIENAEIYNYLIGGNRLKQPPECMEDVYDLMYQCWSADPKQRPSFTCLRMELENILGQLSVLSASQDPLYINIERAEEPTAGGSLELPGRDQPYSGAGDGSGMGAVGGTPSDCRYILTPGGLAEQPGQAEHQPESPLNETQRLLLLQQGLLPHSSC

[2] = target: Tyrosine-protein kinase Yes (Homo sapiens) (UniProt P07947); conditions: at 0.1 µM
Tyrosine-protein kinase Yes (Homo sapiens), sequence (P07947 2-543 limits assumed): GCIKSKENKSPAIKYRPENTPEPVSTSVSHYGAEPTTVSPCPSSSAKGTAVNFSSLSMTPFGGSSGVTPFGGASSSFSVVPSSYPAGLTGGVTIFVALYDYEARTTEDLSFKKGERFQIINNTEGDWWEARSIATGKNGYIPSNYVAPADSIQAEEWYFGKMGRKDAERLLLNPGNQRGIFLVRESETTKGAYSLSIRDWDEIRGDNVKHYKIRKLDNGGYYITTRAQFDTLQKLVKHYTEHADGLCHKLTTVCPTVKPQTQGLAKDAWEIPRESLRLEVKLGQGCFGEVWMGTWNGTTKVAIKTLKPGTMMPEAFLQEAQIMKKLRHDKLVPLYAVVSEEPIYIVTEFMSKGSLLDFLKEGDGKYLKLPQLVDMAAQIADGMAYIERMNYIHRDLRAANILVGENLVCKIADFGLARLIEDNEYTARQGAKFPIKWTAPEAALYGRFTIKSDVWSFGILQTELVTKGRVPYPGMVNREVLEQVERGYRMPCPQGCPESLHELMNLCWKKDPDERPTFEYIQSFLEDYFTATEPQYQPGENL

[3] = target: Tyrosine-protein kinase Yes (Homo sapiens) (UniProt P07947); conditions: at 1 µM
[4] = target: T2, Tyrosine-protein kinase ZAP-70 (Homo sapiens) (UniProt P43403); conditions: at 0.1 µM
T2 sequence (whole entry): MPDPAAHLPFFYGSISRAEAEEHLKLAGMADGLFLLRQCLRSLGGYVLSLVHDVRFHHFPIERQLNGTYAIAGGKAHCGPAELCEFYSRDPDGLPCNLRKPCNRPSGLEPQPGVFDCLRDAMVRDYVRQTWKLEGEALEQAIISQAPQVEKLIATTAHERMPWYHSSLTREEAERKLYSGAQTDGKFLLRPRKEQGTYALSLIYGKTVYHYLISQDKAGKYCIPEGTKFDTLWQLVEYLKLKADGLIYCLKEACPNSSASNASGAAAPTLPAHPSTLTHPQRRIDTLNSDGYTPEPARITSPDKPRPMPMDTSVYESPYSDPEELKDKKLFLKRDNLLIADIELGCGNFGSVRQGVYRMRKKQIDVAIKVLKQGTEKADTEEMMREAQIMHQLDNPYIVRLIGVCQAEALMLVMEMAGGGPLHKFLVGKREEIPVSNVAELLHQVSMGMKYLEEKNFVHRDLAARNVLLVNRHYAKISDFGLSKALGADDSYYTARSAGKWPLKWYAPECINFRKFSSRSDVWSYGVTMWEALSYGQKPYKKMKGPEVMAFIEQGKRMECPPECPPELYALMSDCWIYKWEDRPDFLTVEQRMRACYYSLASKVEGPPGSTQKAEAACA

[5] = target: T2, Tyrosine-protein kinase ZAP-70 (Homo sapiens); conditions: at 1 µM
[6] = target: Serine/threonine-protein kinase B-raf (Homo sapiens) (UniProt P15056); conditions: at 0.1 µM
Serine/threonine-protein kinase B-raf (Homo sapiens), sequence (P15056 whole entry): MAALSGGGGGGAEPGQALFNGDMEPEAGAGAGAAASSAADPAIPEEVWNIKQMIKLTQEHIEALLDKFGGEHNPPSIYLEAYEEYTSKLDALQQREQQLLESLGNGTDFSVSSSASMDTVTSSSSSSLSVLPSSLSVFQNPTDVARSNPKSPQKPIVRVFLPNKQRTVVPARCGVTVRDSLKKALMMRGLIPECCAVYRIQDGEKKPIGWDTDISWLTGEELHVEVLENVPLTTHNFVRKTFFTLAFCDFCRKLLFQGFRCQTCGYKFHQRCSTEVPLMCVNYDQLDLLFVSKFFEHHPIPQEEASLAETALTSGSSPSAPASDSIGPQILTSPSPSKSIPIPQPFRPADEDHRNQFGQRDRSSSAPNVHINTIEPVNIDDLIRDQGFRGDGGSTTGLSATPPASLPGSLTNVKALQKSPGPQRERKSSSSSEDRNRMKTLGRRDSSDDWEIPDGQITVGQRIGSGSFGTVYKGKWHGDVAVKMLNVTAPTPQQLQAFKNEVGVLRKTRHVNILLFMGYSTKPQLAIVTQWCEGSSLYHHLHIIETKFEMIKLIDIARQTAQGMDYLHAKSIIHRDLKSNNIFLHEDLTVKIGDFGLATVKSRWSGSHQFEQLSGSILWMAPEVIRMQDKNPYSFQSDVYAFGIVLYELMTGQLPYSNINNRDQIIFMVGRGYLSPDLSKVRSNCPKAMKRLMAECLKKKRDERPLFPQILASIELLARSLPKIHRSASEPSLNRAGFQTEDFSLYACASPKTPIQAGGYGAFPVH

[7] = target: Serine/threonine-protein kinase B-raf (Homo sapiens) (UniProt P15056); conditions: at 1 µM
[8] = test system: Serine/threonine-protein kinase B-raf (Homo sapiens), P15056 [V600E]; conditions: at 0.1 µM
Serine/threonine-protein kinase B-raf (Homo sapiens), P15056 [V600E], sequence (P15056 whole entry V600E): as the sequence (P15056 whole entry) above, with V600E counted along it

[9] = test system: Serine/threonine-protein kinase B-raf (Homo sapiens), P15056 [V600E]; conditions: at 1 µM
[10] = target: RAF proto-oncogene serine/threonine-protein kinase (Homo sapiens) (UniProt P04049); conditions: at 0.1 µM
RAF proto-oncogene serine/threonine-protein kinase (Homo sapiens), sequence (P04049 whole entry): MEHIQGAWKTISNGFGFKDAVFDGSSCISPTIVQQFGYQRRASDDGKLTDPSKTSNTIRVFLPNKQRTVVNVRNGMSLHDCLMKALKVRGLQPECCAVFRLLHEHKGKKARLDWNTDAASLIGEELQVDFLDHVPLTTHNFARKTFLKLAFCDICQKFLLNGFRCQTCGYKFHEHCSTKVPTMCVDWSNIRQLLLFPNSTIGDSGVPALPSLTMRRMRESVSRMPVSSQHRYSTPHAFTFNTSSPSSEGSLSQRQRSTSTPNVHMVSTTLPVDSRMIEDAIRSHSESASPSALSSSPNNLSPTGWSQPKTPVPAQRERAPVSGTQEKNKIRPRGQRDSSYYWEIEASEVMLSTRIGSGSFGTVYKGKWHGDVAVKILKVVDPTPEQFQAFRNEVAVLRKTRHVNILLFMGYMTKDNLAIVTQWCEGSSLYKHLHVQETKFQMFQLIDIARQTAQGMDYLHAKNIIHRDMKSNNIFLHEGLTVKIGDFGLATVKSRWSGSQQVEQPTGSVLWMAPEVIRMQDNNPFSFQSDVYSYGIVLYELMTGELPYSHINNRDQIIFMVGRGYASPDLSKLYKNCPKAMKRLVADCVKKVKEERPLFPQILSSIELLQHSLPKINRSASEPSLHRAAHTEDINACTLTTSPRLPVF

[11] = target: RAF proto-oncogene serine/threonine-protein kinase (Homo sapiens) (UniProt P04049); conditions: at 1 µM
[12] = target: T3, Interleukin-1 receptor-associated kinase 4 (Homo sapiens) (UniProt Q9NWZ3); conditions: at 0.1 µM
T3 sequence (whole entry): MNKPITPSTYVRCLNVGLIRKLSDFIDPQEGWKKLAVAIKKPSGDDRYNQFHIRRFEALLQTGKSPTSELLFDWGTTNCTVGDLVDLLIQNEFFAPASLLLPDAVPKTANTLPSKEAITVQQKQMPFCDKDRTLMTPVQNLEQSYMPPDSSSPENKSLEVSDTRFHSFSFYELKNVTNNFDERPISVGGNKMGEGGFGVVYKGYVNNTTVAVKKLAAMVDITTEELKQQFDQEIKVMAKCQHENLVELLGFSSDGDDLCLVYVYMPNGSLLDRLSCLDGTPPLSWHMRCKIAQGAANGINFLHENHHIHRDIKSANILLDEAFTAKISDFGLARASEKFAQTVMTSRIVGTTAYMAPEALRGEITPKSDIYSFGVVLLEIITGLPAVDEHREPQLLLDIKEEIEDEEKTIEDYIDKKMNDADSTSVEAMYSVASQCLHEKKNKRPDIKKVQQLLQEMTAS

[13] = target: T3, Interleukin-1 receptor-associated kinase 4 (Homo sapiens); conditions: at 1 µM
[14] = target: Leucine-rich repeat serine/threonine-protein kinase 2 (Homo sapiens) (UniProt Q5S007); conditions: at 0.1 µM
Leucine-rich repeat serine/threonine-protein kinase 2 (Homo sapiens), sequence (Q5S007 whole entry): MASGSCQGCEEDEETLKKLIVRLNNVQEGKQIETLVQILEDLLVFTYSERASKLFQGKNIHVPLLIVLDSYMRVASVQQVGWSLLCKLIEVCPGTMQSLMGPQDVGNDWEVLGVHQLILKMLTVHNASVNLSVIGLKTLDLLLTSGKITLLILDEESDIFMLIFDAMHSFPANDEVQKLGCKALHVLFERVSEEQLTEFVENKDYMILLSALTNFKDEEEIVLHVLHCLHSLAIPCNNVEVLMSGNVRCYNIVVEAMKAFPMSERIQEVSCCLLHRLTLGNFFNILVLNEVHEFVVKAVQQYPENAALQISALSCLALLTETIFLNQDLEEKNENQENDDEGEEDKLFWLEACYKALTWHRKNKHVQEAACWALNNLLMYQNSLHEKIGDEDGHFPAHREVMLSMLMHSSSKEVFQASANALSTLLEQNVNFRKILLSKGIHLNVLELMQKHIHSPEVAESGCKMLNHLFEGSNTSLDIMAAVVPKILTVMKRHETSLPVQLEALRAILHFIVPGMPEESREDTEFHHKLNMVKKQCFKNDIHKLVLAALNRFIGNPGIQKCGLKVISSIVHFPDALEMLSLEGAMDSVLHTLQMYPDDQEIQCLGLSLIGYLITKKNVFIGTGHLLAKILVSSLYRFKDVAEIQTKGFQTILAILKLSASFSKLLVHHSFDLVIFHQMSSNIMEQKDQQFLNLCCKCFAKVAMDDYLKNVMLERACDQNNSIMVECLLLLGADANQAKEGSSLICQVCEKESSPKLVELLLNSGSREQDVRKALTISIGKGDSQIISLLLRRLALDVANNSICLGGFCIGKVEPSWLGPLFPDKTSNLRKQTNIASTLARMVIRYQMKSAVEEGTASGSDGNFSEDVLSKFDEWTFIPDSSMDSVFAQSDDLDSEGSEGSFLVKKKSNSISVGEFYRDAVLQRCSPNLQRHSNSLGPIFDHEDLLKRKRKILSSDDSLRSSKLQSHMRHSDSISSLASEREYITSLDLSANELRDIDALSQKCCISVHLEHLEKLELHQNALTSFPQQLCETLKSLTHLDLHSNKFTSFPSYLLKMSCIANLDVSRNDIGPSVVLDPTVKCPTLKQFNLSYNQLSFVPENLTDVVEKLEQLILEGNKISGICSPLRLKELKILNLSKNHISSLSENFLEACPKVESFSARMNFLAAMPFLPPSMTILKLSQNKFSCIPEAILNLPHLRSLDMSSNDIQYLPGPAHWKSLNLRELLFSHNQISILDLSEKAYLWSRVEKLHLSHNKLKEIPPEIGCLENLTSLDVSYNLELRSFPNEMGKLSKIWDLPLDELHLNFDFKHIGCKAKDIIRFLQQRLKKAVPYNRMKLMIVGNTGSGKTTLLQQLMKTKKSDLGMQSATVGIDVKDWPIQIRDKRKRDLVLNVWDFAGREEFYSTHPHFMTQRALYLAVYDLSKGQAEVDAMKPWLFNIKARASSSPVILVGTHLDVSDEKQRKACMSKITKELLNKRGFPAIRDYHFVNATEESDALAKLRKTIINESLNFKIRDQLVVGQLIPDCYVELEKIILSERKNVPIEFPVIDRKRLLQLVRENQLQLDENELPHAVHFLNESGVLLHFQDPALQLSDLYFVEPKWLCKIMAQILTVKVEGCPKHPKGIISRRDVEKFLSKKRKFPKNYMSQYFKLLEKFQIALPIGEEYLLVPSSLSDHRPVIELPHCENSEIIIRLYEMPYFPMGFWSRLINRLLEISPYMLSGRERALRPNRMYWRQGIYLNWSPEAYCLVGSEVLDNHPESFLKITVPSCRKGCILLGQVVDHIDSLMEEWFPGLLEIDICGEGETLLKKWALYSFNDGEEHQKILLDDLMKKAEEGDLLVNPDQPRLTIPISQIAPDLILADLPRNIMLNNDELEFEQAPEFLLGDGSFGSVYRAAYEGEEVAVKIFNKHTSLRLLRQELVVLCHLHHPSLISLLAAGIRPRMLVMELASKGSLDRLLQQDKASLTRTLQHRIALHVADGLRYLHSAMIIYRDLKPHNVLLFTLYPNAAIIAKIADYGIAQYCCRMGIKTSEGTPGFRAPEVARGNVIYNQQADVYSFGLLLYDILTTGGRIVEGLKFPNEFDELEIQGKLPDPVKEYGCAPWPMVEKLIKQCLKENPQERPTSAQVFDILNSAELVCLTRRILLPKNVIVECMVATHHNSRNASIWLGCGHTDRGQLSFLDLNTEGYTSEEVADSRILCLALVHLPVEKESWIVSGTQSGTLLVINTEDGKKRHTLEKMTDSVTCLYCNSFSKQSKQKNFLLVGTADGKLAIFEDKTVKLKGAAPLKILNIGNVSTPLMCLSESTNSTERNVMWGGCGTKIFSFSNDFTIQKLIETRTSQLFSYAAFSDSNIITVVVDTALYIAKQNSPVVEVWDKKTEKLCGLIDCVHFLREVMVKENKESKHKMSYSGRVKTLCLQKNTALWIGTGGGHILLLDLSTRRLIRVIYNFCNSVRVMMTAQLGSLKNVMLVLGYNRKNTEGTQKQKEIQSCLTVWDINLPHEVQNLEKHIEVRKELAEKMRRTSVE

[15] = target: Leucine-rich repeat serine/threonine-protein kinase 2 (Homo sapiens) (UniProt Q5S007); conditions: at 1 µM
[16] = test system: Leucine-rich repeat serine/threonine-protein kinase 2 (Homo sapiens), Q5S007 [G2019S]; conditions: at 0.1 µM
Leucine-rich repeat serine/threonine-protein kinase 2 (Homo sapiens), Q5S007 [G2019S], sequence (Q5S007 whole entry G2019S): as the sequence (Q5S007 whole entry) above, with G2019S counted along it

[17] = test system: Leucine-rich repeat serine/threonine-protein kinase 2 (Homo sapiens), Q5S007 [G2019S]; conditions: at 1 µM

SMILES	inhibition [1] [%]	inhibition [2] [%]	inhibition [3] [%]	inhibition [4] [%]	inhibition [5] [%]	inhibition [6] [%]	inhibition [7] [%]	inhibition [8] [%]	inhibition [9] [%]	inhibition [10] [%]	inhibition [11] [%]	inhibition [12] [%]	inhibition [13] [%]	inhibition [14] [%]	inhibition [15] [%]	inhibition [16] [%]	inhibition [17] [%]
Fc1ccc(-c2nc3n(c2-c2ccncc2)CCS3)cc1	2.33	3.03	7.29	-2.56	-1.24	5.8	7.17	5.81	5.73	1.81	-0.15	3.38	2.37	-3.58	-3.17	-0.21	-0.63
O=C(Nc1n[nH]c2cc(-c3cc(F)ccc3F)ccc12)C1CC1	11.7	2.25	8.92	0.04	-0.4	5.1	7.61	5.62	6.3	-1.79	-0.98	2.21	1.18	2.33	3.26	1.81	6.24
CN(c1ccc(NC(=O)Nc2c(Cl)cccc2Cl)cc1)c1ccnc(Nc2cccc(CS(C)(=O)=O)c2)n1	17.4	17.6	28.2	4.97	9.82	1.79	4.11	2.49	5.8	0.7	1.82	0.17	1.26	12.2	15.4	9.38	20.4
COc1ccc2cc(-c3c(-c4ccncc4)nc(-c4ccc([S+](C)[O-])cc4C)n3C)ccc2c1 (stereo not given)	2.2	3.84	21.3	-0.83	-0.09	0.29	-0.78	-0.1	-0.41	-0.64	2.82	-4.88	-0.25	-0.88	0.64	0.88	4.04
CS(=O)(=O)CCNCc1ccc(-c2ccc3ncnc(Nc4ccc(OCc5ccccc5)c(Br)c4)c3c2)o1	2.72	4.45	20.7	-2.48	-1.83	4.73	4.32	3.23	2.38	3.26	3.63	0.92	1.52	-4.59	-6.11	-1.19	-0.13
COC(=O)Nc1nc2ccc(Sc3ccc(NC(=O)Nc4cc(C(F)(F)F)ccc4F)cc3)cc2[nH]1	21.9	-0.49	5.58	3.14	-0.65	1.01	14.8	-0.53	17.5	-1.08	50	-0.12	0.72	0.83	9.98	0.3	4.85
O=C(NCC1CC1)c1ccc(-c2cccc(C(=O)NC3CC3)c2)cc1	0.81	-0.02	-2.38	1.15	1.3	3.46	3.07	1.59	1.43	5.36	7.69	-3.46	0.85	3.26	6.31	1.46	5.03
COc1ccc2cc(-c3c(-c4ccncc4)nc(-c4ccc(S(C)(=O)=O)cc4C)n3C)ccc2c1	5.53	3.64	20.9	-0.34	0.82	6.36	6.36	6.6	5.85	5.5	2.24	3.69	2.09	1.75	6.91	2.55	10.2
Cc1ccc(NC(=O)c2ccoc2)cc1-c1ccc(C(=O)NCC2CC2)cc1	3.21	3.34	1.5	-0.49	1.63	3.14	2.28	2.97	1.81	0.61	-0.41	1.67	2	1.24	4.06	2.32	2.75
C[C@@H](Oc1cc(-n2cnc3ccc(OC4CCN(C)CC4)cc32)sc1C(N)=O)c1ccccc1Cl	4.84	-0.81	3.04	-2.84	-1.32	5.72	7.68	4.5	3.24	2.09	0.92	1.54	3.69	-3.8	6.57	-1.8	13.5
Cc1ccc(C(=O)NC(C)C)cc1-c1ccc(C(=O)NCC2CC2)cc1	-0.5	-0.21	-0.56	-5.65	-1.41	-3.13	-5.03	-4.24	-2.75	-1.46	-1.23	-1.36	-0.58	-0.57	-1.69	0.59	2.07
NC(=O)c1ccc(Oc2nccc(-c3c(-c4ccc(F)cc4)ncn3C3CCNCC3)n2)cc1	4.62	4.3	4.13	2.59	4.42	7.51	10.8	4.69	5.64	3.18	0.88	2.75	3.85	0.29	5.49	3.7	7.46
O=C(Nc1n[nH]c2cc(-c3ccccc3)ccc12)C1CC1	16.1	1.86	5.44	4.16	1.7	7.16	6.29	6.47	6.53	-0.71	1.41	2.36	2.04	2.57	6.05	3.85	7.95
CCS(=O)(=O)c1ccc(OC)c(Nc2ncc(-c3ccccc3Cl)o2)c1	42.6	8.95	39.3	2.78	-0.17	0.55	0.2	0.25	0.86	0.78	-2.68	-1.05	3.5	2.06	10.3	1.06	13.4
COc1cc(Nc2ncc3c(C)nc(-c4cccc(C(F)(F)F)c4)n3n2)cc(OC)c1OC	10.6	11.6	42.7	1.78	2.75	5.44	14.8	5.48	13.2	3.02	-2.3	-2.83	1.37	8.04	17.4	11.1	39.6
